Unmarked numbers belong to inactive results. The source made the active and inactive calls. Unless noted, no stated cut-off is given here; in the data, active means inhibition above about 44%; inactive means the rest.
Experiments:
[1] = StAR promoter reporter inhibitors, counter-screen for LRH-1 inverse agonist project, cell-based, luminescence, high throughput (AID 651611; in the data active means inhibition above about 28%); details: StAR promoter luciferase reporter counterscreen, at 3.6 µM, stronger effect = higher value
[2] = target: Nuclear receptor subfamily 5 group A member 2 (Homo sapiens) (UniProt O00482); assay: NR5A2 activity suppression in reporter cells – cell-based, luminescence, confirmation (AID 651613; in the data active means inhibition above about 42%;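 further: HEK293T cells co-transfected with LRH-1 and StAR promoter luciferase reporter; 0% = vehicle wells and 100% = parental cells lacking receptor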); details: cell-based LRH-1 luciferase reporter, inverse agonism; at 3.6 µM; stronger effect = higher value
[3] = target: Steroidogenic factor 1 (Homo sapiens) (UniProt Q13285); assay: inverse agonism at SF1 nuclear receptor – cell-based, luminescence, high throughput, counter-screen for LRH-1 inverse agonist project (AID 651614); details: cell-based SF1 luciferase reporter, at 3.6 µM, stronger effect = higher value;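 further: cells cotransfected with StAR promoter reporter and SF1 expression vector; 0% = vehicle on cells with receptor and 100% = vehicle on cells lacking receptor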
[4] = compounds suppressing VP16-driven luciferase signal – cell-based, luminescence, high throughput, counter-screen for LRH-1 inverse agonist project (AID 651615; in the data active means inhibition above about 33%); details: Gal4-VP16 luciferase reporter cells, at 3.6 µM, stronger effect = higher value

Nuclear receptor subfamily 5 group A member 2 (Homo sapiens), sequence (O00482 whole entry, looked up): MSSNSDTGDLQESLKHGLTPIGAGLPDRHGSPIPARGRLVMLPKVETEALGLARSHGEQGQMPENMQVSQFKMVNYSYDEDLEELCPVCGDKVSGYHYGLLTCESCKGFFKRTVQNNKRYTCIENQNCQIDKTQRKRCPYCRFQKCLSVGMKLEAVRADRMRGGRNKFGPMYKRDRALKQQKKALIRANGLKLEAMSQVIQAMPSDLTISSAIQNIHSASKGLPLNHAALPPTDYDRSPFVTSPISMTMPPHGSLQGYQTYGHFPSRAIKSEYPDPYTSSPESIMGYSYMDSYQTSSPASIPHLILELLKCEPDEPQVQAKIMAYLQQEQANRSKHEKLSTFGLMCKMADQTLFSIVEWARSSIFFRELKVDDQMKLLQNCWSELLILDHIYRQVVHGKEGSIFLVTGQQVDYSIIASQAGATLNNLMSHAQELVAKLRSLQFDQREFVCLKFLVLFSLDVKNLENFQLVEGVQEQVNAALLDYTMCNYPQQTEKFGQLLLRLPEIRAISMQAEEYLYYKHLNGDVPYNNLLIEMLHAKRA
Steroidogenic factor 1 (Homo sapiens), sequence (Q13285 whole entry, looked up, the tested form may be a part): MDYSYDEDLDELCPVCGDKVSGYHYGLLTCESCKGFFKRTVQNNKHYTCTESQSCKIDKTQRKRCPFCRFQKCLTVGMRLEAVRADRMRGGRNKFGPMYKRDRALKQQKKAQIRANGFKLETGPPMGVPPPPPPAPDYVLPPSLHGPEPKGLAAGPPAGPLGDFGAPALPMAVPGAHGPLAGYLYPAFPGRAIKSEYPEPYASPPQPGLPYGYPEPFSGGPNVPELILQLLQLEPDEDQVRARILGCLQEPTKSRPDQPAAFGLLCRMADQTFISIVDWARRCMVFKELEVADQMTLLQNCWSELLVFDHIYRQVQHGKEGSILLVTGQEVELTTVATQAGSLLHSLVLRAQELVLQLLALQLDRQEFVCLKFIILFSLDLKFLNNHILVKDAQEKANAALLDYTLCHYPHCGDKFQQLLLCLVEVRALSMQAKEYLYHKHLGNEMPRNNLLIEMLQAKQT

SMILES | inhibition [1] [%] | inhibition [2] | inhibition [3] | inhibition [4]
NS(=O)(=O)c1ccc(CCNC(=O)COc2ccc3c4c(c(=O)oc3c2)CCC4)cc1 | 13.4 | 41.7% (active) | 38.2% | -15.4%
COC(=O)c1ccc(NC(=O)COc2cccc(-n3cnnn3)c2)cc1 | -5.38 | 41.3% (active) | 32.5% | -9.98%
CCOc1ccc(CCNC(=O)COC(=O)c2nc3nc(C)cc(C)n3n2)cc1OCC | 9.65 | 48.8% (active) | 38.2% | -0.98%
CC(=O)c1cccc(NC(=O)c2ccc([N+](=O)[O-])o2)c1 | 25 | 61.7% (active) | 61.9% (active) | -5.65%
O=C1CC(c2ccc3c(c2)OCCO3)Oc2ccc([N+](=O)[O-])cc21 (stereo unspecified) | 14.5 | -49.9% | -37% | -35.3%
CC(Nc1ncnc2sccc12)c1ccccc1 (stereo unspecified) | 25.8 | 64.5% (active) | 64.9% (active) | 57.7% (active)
COC(=O)c1ccc(NC(=O)CSc2nnc(C)n2CC2CCCO2)cc1 (stereo unspecified) | 3.1 | 50.5% (active) | 40.7% | -3.65%
CCCn1c(NC(=O)c2ccc([N+](=O)[O-])o2)nc2ccccc21 | 18.9 | 51.3% (active) | 21.2% | -2.27%
O=C(COc1ccc2c(-c3ccccc3)cc(=O)oc2c1)NCCCn1ccnc1 | 9.33 | 36.4% | 39% | -19.5%

From PubChem BioAssay
